Source: PubChem
AmpC detergent – blocks E. coli AmpC beta-lactamase in detergent assay | AmpC hydrolysis of nitrocefin, absorbance 480 nm, 0.01% Triton | 370,000 compounds, 0.041% hits | Potency, µM (titrated, usually from 114 µM), actives largely listed as inhibitors | P00811; further: nearly all actives have a fitted effect of over 25% in size
Target sequence (P00811 whole entry, looked up): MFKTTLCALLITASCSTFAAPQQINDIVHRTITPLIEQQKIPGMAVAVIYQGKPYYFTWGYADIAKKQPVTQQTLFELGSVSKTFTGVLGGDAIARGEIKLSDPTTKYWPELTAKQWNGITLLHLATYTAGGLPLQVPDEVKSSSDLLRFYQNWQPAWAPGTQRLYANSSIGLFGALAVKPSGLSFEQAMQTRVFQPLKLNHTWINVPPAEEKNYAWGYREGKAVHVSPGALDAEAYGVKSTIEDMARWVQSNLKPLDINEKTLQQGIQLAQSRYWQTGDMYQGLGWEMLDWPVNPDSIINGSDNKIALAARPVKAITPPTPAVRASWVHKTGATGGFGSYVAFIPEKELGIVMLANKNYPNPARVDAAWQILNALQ
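AmpC (5.3 nM in the dispensed reagent) in 20 mM phosphate pH 7.0 with 0.01% (detergent screen) or 0.0001% Triton X-100 was preincubated with compounds for 15 min at room temperature. Nitrocefin was then added from an 800 uM solution, and hydrolysis was followed at 480 nm.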
Pf growth 48h – P. falciparum growth inhibition at 48 hours (one generation); P. falciparum luciferase growth in erythrocytes, 48 h; Potency, µM (series often up to 28.7 µM), actives largely listed as inhibitors; 310,000 compounds, 5.9% hits
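Firefly luciferase activity from engineered P. falciparum reports growth; inhibitors lower the luminescent signal. Cultures contained 2% hematocrit erythrocytes at 0.1% final parasitemia.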
Sm TGR block – inhibitors of Schistosoma mansoni thioredoxin glutathione reductase. Q962Y6. purified TGR, DTNB reduction, TNB absorbance 405 nm. Potency, µM (top dose mostly 114 µM), actives largely listed as inhibitors. 360,000 compounds, 3% hits. AID 485364; further: nearly all actives have a fitted effect of over 60% in size
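TGR 20 nM + NADPH 100 uM (dispensed conc.), cpd preinc 15 min RT; start with NADPH (500 uM addition) then DTNB (15 mM addition). Kinetic TNB absorbance, 405 nm filter. Four-parameter Hill fit across titration.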
AmpC no deterg – AmpC beta-lactamase inhibition without detergent. P00811. AmpC nitrocefin hydrolysis, absorbance 480 nm, 0.0001% Triton. Potency, µM (titrated, usually from 57.1 µM), hits mostly inhibitors. 330,000 compounds, 0.52% hits. AID 485341; further: nearly all actives have a fitted effect of over 20% in size
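AmpC (5.3 nM in the dispensed reagent) in 20 mM phosphate pH 7.0 with 0.01% (detergent screen) or 0.0001% Triton X-100 was preincubated with compounds for 15 min at room temperature. Nitrocefin was then added from an 800 uM solution, and hydrolysis was followed at 480 nm.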
SARS PLpro yeast – SARS-CoV PLP inhibition in yeast. AID 485353. S. cerevisiae expressing SARS-CoV PLpro, growth rescue. 330,000 compounds, 0.19% hits. Potency, µM (top dose mostly 32.9 µM), most hits filed as activators; calls by dose curve; further: nearly all actives have a fitted effect of over 55% in size
Pf growth 96h – P. falciparum growth inhibition at 96 hours. Potency, µM (highest dose often 28.7 µM), most hits filed as inhibitors. 320,000 compounds, 6.9% hits. P. falciparum luciferase reporter growth, 96 h. AID 504834
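Cell-based qHTS: luciferase-tagged P. falciparum in erythrocytes (2% hematocrit, 0.05% parasitemia final) incubated with compounds for 96 hours, 37 C, 5% CO2; luciferase detection reagent then added and luminescence measured.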
A number is an active result; - = inactive; ? = inconclusive; . = no result shown; [ ] = another dose, or the depositor's remark. The list is not random: actives were taken first. Their share in the collection is about 12%. Unless noted, the call rests on the fitted dose curve; in most records, active means well fitted curve in the direction sought with a large enough effect; inconclusive means small, poorly fitted or top-dose-only effect, or another doubt; inactive means no such curve, though single readings can be large; an effect the other way counts as inactive or inconclusive.

SMILES	AmpC detergent	Pf growth 48h	Sm TGR block	AmpC no deterg	SARS PLpro yeast	Pf growth 96h
O=C(COc1ccc2c(-c3ccccc3)cc(=O)oc2c1)N[C@H](Cc1c[nH]c2ccccc12)C(=O)O	-	-	-	-	-	-
Cc1ccc(S(=O)(=O)N(C)c2ccc(C(=O)NCc3ccccc3F)cc2)cc1	-	?	-	-	-	?
Cc1ccc(S(=O)(=O)NCc2ccco2)cc1C(N)=O	-	-	-	-	-	-
CC(OC(=O)c1cc(O)c2ccccc2c1O)C(=O)Nc1ccc(C(N)=O)cc1 (centres undefined)	?	?	22µM	-	-	12µM
O=C(Nc1ccc(C(F)(F)F)cc1)C1CCCN(c2cnccn2)C1 (centres undefined)	-	.	-	.	.	.
O=C(Nc1cccc(-n2cnnn2)c1)c1cc(Cl)nc(Cl)c1	-	9.3µM	-	-	-	4.7µM
Clc1ccccc1CNc1ncnc2c1c(-c1ccccc1)cn2-c1ccccc1	-	.	-	.	.	.
COc1ccc(NC(=O)COC(=O)CCC2CCCC2)c(OC)c1	.	.	.	-	-	.
O=C(CNc1cccc(S(=O)(=O)N2CCCC2)c1)Nc1cccc(F)c1	-	3.7µM	-	-	-	10µM
O=C(c1cccc(C(=O)N2CCN(Cc3ccccc3)CC2)c1)N1CCN(Cc2ccccc2)CC1	-	-	-	-	-	-
O=C(CSc1cccc[n+]1[O-])C12CC3CC(CC(C3)C1)C2	-	-	-	-[11.4 µM]	-	4.15µM
C[C@@H]1COc2c(N3CCN(C)CC3)c(F)cc3c(=O)c(C(=O)O)cn1c23	.	-	.	.	.	?
CCO[C@H]1OC(C(=O)N2CCN(Cc3ccc4c(c3)OCO4)CC2)=C[C@@H](c2ccc(C(F)(F)F)cc2)[C@@H]1CCCO	-	?	-	-	-	1.5µM
COc1cc2cc(CN(Cc3cccnc3)C(=O)NCc3ccccc3)c(=O)[nH]c2cc1OC	-	9.3µM	-	-	-	?
CCc1ccccc1NC(=O)Cn1c(=O)n(Cc2ccco2)c(=O)c2ccccc21	-	.	-	.	.	.
CCOC(=O)C(=O)N1CCN(c2nc(-c3ccc(Cl)cc3)cs2)CC1	-	-	-	-	-	4.65µM
Cc1ccn(CCSCC(=O)O)n1	-	-	-	-	-	-
O=C(Nc1c(C(=O)N2CCN(c3ccc(F)cc3)CC2)oc2ccccc12)c1c(F)cccc1F	-	.	-	.	.	.
COc1ccc2cc(CN(Cc3cccnc3)S(=O)(=O)c3ccccc3)c(=O)[nH]c2c1	-	10µM	-	-	-	.
Clc1nc(CN2CCCCC2)nc2sc3c(c12)CCCC3	-	-	20µM	-	-	?
COc1ccc2c3c([nH]c2c1)C1CC2C(CC(O)C(OC)C2C(=O)O)CN1CC3 (centres undefined)	-	9.28µM	-	-	-	3.7µM
CCN(CC)CCC(c1ccc(OC)cc1)c1c(O)cc(OC)cc1OC (centres undefined)	-	1.3µM	-	-	-	1.3µM
COCCNC(=O)C1CCN(S(=O)(=O)c2ccc3c(c2)CCCN3C(C)=O)CC1	-	.	?	.	.	.
CCCCn1c(C2CC(=O)N(c3ccc(OCC)cc3)C2)nc2ccccc21 (centres undefined)	-	.	-	.	.	.
CCc1nnc2c(N3CCN(c4cccc(C)c4)C(C)C3)nc3ccccc3n12 (centres undefined)	-	.	-	.	.	.
SMILES	AmpC detergent	Pf growth 48h	Sm TGR block	AmpC no deterg	SARS PLpro yeast	Pf growth 96h
O=S(=O)(c1ccc(Cl)c(NC(=S)Nc2cccc(O)c2)c1)N1CCOCC1	-	-	11µM	-	-	-
Cc1ccc(NC(=O)C2=CCN(S(=O)(=O)c3ccc(F)cc3)CC2)c(C)c1	?	-	-	-	-	0.329µM
COc1ccc(Nc2nnc(SCC(=O)/C=C3/N(C)c4ccccc4C3(C)C)s2)cc1	-	9.28µM	-	-	-	7.38µM
CCN(C(=S)Nc1cc(S(=O)(=O)N2CCOCC2)ccc1Cl)c1cccc2ccccc12	-	-	-	-	-	?
CCCCCCCCCCCCCCCC[n+]1ccc(/C=N/O)cc1	-	2.33µM	-	-	-	1.17µM
O=C(CSc1nc2ccc(Cl)cc2[nH]1)c1ccc2c(c1)OCO2	-	12µM	-	-	-	13µM
COc1cc(/C=C2\CC/C(=C\c3cc(OC)c(OC)c(OC)c3)C2=O)cc(OC)c1OC	-	2.6µM	-	-	-	2.1µM
CC[C@@H](C)C(NC(=O)OC(C)(C)C)c1cn([C@@H](CCCCNC(=O)OC(C)(C)C)C(=O)N2CCN(C(=O)OC(C)(C)C)CC2)nn1 (some centres undefined)	-	?	-	-	-	4.15µM
Cc1cc2cc3c(cc2nc1SCC(=O)O)OCCO3	-	-	-	-	-	?
Cc1ccccc1OCC(O)Cn1c(=N)n(CCN2CCCCC2)c2ccccc21 (centres undefined)	-	.	-	.	.	.
CC(C)CC(NC(=O)OC(C)(C)C)c1cn([C@@H](CCCCNC(=O)OC(C)(C)C)C(=O)N2CCN(C(=O)OC(C)(C)C)CC2)nn1 (some centres undefined)	-	?	-	-	-	3.7µM
Cc1ccc(CS/C(Nc2ccccc2C)=C(\C#N)C(=O)NCc2ccco2)c(C)c1	?	2.3µM	-	-	-	-
CCOc1ccccc1C(=O)N[C@H](C(=O)OCc1cc([N+](=O)[O-])cc2c1OCOC2)C(C)C	-	13µM	-	-	-	?
O=S(=O)(Nc1ccc(O)c(Sc2nc3ccccc3s2)c1)c1ccc(Cl)cc1	-	-	-	-	-	?
C(=N\Nc1nc2ccccc2[nH]1)/c1ccccn1	?	-	-	-	-	-
CC1CCN(C(=O)CSc2nnc(CN3CCOCC3)n2-c2ccccc2)CC1	-	-	-	-	-	.
CC1(C)O[C@@H]2C[C@H]3[C@@H]4CCC5=CC(=O)CC[C@]5(C)[C@@]4(F)[C@@H](O)C[C@]3(C)[C@]2(C(=O)CCl)O1	?	2.6µM	-	-	.	3.3µM
COc1ccc(N2CCCn3c2nc2c3c(=O)n(Cc3ccc(F)cc3)c(=O)n2C)c(OC)c1	-	?	-	-	-	.
